Test results published in PubChem BioAssay AID1117279 (The Scripps Research Institute Molecular Screening Center, 2014).
About 40 (4%) of roughly 1,100 compounds were called active. Not all results are given here. Unmarked numbers belong to inactive results.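 The calls were made as follows: active = average inhibition above the solvent-only control wells' mean plus 3 SD (cut at about 15% in these data); inactive = the rest.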

Test: compounds lowering TTR transcription reporter in HuH7 – cell-based, luminescence, HuH7 hepatoma, counter-screen for TTR transcription activator project (AID 1117279);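 also: 0% = cells with DMSO only and 100% = cells with inhibitor control FD; inhibitors lower well luminescence so higher value means more inhibition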
Conditions: HuH7 TTR promoter-Gaussia luciferase reporter, at 16.7 µM, active compounds read high

**Q.** With `Cc1cc(C)c(C#N)c(N2CCC(C(N)=O)CC2)n1` as the compound, how does the inhibition read?
**A.** -15.2%

**Q.** Which inhibition does the source give for `CCOc1ccc(NC(=O)COc2ccc(S(=O)(=O)N3CCCC3)cc2)cc1` here?
**A.** -11.3%

**Q.** For `O=C(NNC1=NCCC1)c1cccc(S(=O)(=O)N2CCCCC2)c1`, which inhibition is on record?
**A.** -4.93%

**Q.** With `COc1cc(N2C(=O)CC3(CCCC3)CC2=O)cc(OC)c1OC` as the compound, how does the inhibition read?
**A.** -8.06%

**Q.** With `C/C(CC(=O)Nc1ccc(N(C)C)cc1)=N\NC(=O)c1ccccc1F` as the compound, how does the inhibition read?
**A.** -16.7%

**Q.** For `O=S(=O)(NCc1ccccc1Br)c1ccccc1Br`, which inhibition is on record?
**A.** 6.86%

**Q.** Which inhibition does the source give for `CCOC(=O)c1c(-c2ccccc2)oc2ccc(OCC(N)=O)cc12` here?
**A.** -17.5%

**Q.** Which inhibition does the source give for `O=C(O)C1OC(C(=O)O)C2C1C(F)(F)C2(F)F` (stereo unspecified) here?
**A.** -13.2%

**Q.** With `COc1ccc(-c2oc3ncn(Cc4ccco4)c(=N)c3c2-c2ccc(OC)cc2)cc1` as the compound, how does the inhibition read?
**A.** 1.5%

**Q.** Which inhibition does the source give for `O=S(=O)(NCCCN1CCOCC1)c1ccc(F)c(Cl)c1` here?
**A.** -2.54%

**Q.** For `O=C(Nc1ccccc1C(=O)N1CCCCCC1)c1ccccc1Cl`, which inhibition is on record?
**A.** -17.5%

**Q.** For `Cc1ccccc1/[N+]([O-])=C/c1ccncc1`, which inhibition is on record?
**A.** -5.47%

**Q.** With `CCCCOCCCNC(=O)C[C@H]1C[C@@]2(C(=O)OC)C(=C[C@H](C(C)(C)C)O[C@@H]2C)N(CCc2ccc(OC)c(OC)c2)C1=O` as the compound, how does the inhibition read?
**A.** -3.28%

**Q.** With `Cc1cc(C)c2nc3nc(C)cc(C)c3c(N)c2c1` as the compound, how does the inhibition read?
**A.** -40.1%

**Q.** With `COc1cc(C(C)=O)ccc1OC(C)C(=O)Nc1ccc(S(=O)(=O)N2CCCC2)cc1` (stereo unspecified) as the compound, how does the inhibition read?
**A.** -21.8%

**Q.** Which inhibition does the source give for `N=c1ccn(CC(=O)NC(N)=O)c2ccccc12` here?
**A.** -11.8%

**Q.** With `CCOC(=O)c1cc(-c2ccc(Cl)s2)nc2c1c(C)nn2C` as the compound, how does the inhibition read?
**A.** -14.6%

**Q.** Which inhibition does the source give for `COc1ccccc1N1CCN(Cc2cc(OC)c3c(c2)OCO3)CC1` here?
**A.** -8.45%

**Q.** For `CC(C)(C)C1CCC(OC(=O)CCC(=O)Nc2ccccc2)CC1` (stereo unspecified), which inhibition is on record?
**A.** -7.82%

**Q.** For `Cc1cccc(N2C(=O)CC(SC(N)=Nc3ccccc3)C2=O)c1` (stereo unspecified), which inhibition is on record?
**A.** -9.09%

**Q.** With `COC(=O)c1cnn2c(C(F)(F)F)cc(-c3ccco3)nc12` as the compound, how does the inhibition read?
**A.** 2.2%

**Q.** Which inhibition does the source give for `Cn1cc(CN2CCCC(CO)C2)c(-c2ccc(Oc3ccccc3)cc2)n1` (stereo unspecified) here?
**A.** -9.5%

**Q.** With `Cc1nc(-c2ccc(Cl)cc2)sc1C(=O)NN` as the compound, how does the inhibition read?
**A.** -6.37%

**Q.** Which inhibition does the source give for `O=C(Nc1cccc(O)c1)c1ccc(C(=O)c2ccccc2)o1` here?
**A.** -11.2%

**Q.** With `O=C(CS(=O)(=O)c1ccccc1)Nc1ccc(S(=O)(=O)Nc2ccccn2)cc1` as the compound, how does the inhibition read?
**A.** -15.3%

**Q.** For `Cc1c(NS(=O)(=O)c2ccc(NC3CCCC3)c([N+](=O)[O-])c2)c(=O)n(-c2ccccc2)n1C`, which inhibition is on record?
**A.** 17.4% (active)

**Q.** For `COc1ccc(S(=O)(=O)NCC(=O)NCc2cc(=O)n(C)c(=O)n2C)cc1F`, which inhibition is on record?
**A.** -4.59%

**Q.** Which inhibition does the source give for `CCCCc1cc(=O)oc2cc(C)cc(OCc3nn[nH]n3)c12` here?
**A.** -25.9%

**Q.** For `CCOc1ccccc1NC(=O)COc1ccc(S(=O)(=O)N2CCCC2)cc1`, which inhibition is on record?
**A.** -35.5%

**Q.** With `CCOc1ccc(N=C2NC(=O)S/C2=C\c2ccc(O)cc2)cc1` as the compound, how does the inhibition read?
**A.** 24.4% (active)

**Q.** Which inhibition does the source give for `O=C(NC(=O)c1ccccc1N1CCCCC1)Nc1ccc(Br)cc1` here?
**A.** -2.62%

**Q.** For `C[C@H](NC(=O)C1CCN(S(=O)(=O)c2ccccc2)CC1)C(=O)NCc1ccccc1`, which inhibition is on record?
**A.** -13.1%

**Q.** For `CCCCN(C)CCNC(=O)C1CCCN(S(=O)(=O)c2cccc3nsnc23)C1` (stereo unspecified), which inhibition is on record?
**A.** -18%

**Q.** For `C=C1C(C(C)C)N(C)C2=NC(c3ccccc3)CC(=O)N12` (stereo unspecified), which inhibition is on record?
**A.** -4.18%

**Q.** For `CSCCC(NC(N)=O)C(=O)N(C)CC(=O)Nc1ccc(C)cc1` (stereo unspecified), which inhibition is on record?
**A.** -0.9%

**Q.** With `N#Cc1cccc(CN2CCC(=O)N(CCO)CC2)c1` as the compound, how does the inhibition read?
**A.** -7.6%

**Q.** With `O=C(CCC(=O)c1cccs1)NCc1ccccc1` as the compound, how does the inhibition read?
**A.** -6.29%

**Q.** For `CC(C)NC(=O)c1ccc(Sc2ccccc2)c([N+](=O)[O-])c1`, which inhibition is on record?
**A.** -1.16%

**Q.** For `Cc1cccc(C)c1NC(=O)CN1C(=O)C(C)Oc2ccccc21` (stereo unspecified), which inhibition is on record?
**A.** 1.63%

**Q.** For `CCCCCc1ccc(-c2cn(Cc3ccc4ccccc4c3)nn2)cc1`, which inhibition is on record?
**A.** -10.2%

**Q.** Which inhibition does the source give for `Cc1ccc(CN2CCCOCCS2(=O)=O)cc1` here?
**A.** -6.05%

**Q.** Which inhibition does the source give for `COc1ccc(C2c3ccc(O)cc3Oc3ncn(CCCO)c(=N)c32)cc1OC` (stereo unspecified) here?
**A.** -4.61%

**Q.** Which inhibition does the source give for `Brc1ccc(/C=N/N2CCN(C3c4ccccc4-c4ccccc43)CC2)s1` here?
**A.** -10.1%

**Q.** With `O=C(O)Cn1c(Cc2ccccc2)nc2ccccc21` as the compound, how does the inhibition read?
**A.** -10%

**Q.** With `O=C(NNC(=O)c1cc(S(=O)(=O)N2CCCCC2)ccc1Cl)c1ccccc1O` as the compound, how does the inhibition read?
**A.** -22.3%

**Q.** Which inhibition does the source give for `O=C1c2cccc(OCC(=O)N3N=C(c4cccs4)CC3c3ccc(F)cc3)c2CCN1Cc1ccccc1` (stereo unspecified) here?
**A.** 9.54%

**Q.** For `C(=N\n1cnnc1)/c1cccnc1`, which inhibition is on record?
**A.** -6.37%

**Q.** For `COc1cccc(-c2cnc(C(O)c3ccccc3OC)[nH]2)c1` (stereo unspecified), which inhibition is on record?
**A.** -13.2%

**Q.** For `Cc1c(C#N)c(NC(=O)c2ccccc2)n(Cc2ccccc2)c1C`, which inhibition is on record?
**A.** -8.18%

**Q.** Which inhibition does the source give for `O=C(NCCCNC(=O)c1ccccc1Cl)c1cnccn1` here?
**A.** -8.25%

**Q.** Which inhibition does the source give for `Nc1nc(SCC(=O)Nc2ccc(Cl)c([N+](=O)[O-])c2)n[nH]1` here?
**A.** -10%
